In this assay the test system is VDR:RXRa (NR concentration 270 nM, RXRa partner concentration 90 nM). The assay can be described thus: PBM binding z-score (relative to random genomic background probes); higher = stronger binding; sequences stand for … in GC…GCGATTGACAGCGTAGAATGAAGG
On the procedure:
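Protein-binding microarray (Agilent 4x180K custom design, double-stranded 60-nt probes: 5' GC cap, 34-nt variable region, 24-nt constant primer region; full probe sequence given). Purified or IVT nuclear receptor:RXRα heterodimers (3:1 NR:RXRα, mostly 270:90 nM) or homodimers were incubated for 1 h in PBS with 2% milk and no ligand, then detected with Alexa488 antibodies. Fluorescence from o1-orientation probes (~5 replicates averaged) was converted to z-scores against 500 random hg19 background probes. Variable regions are seed direct-repeat (DR0–DR5) sites, all their single-nucleotide variants and half-site ablations.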
Regarding ATCTCTAGGTAACCGAGTTCAGTGAATGCCGAAC, the PBM binding z-score was 5.27.

Take CATTACGGGTCACTCCAGGTTATAGCATCGGAGT: the PBM binding z-score was 4.52.

In turn, CCTACTGGGCCATCAGGTCAATGATATCAACGTT gave a PBM binding z-score of 1.4.

Regarding TCTGCTAGGTCAGTTGGTCATCTAACGAGCTGCC, the PBM binding z-score turned out to be 0.463.

CCTAGCAGGCCAGGGTTACTCAAGCATTTCGCTT: the PBM binding z-score is -0.412.

Take TCATATAGCTAAATGCTAGGTGAAAGTCCGATCT: the PBM binding z-score stood at 0.429.

CCTACTGGGCCAAGGTCATTCATCAGTCAAAGCA gave a PBM binding z-score of 3.55.

As for ATAAGTAGGTTACATCCGGGTCATTCAGGCTATG, the PBM binding z-score amounted to 4.06.

ATCTCTAGGTAAGACTCATTTCAGTGAAGAACGC gave a PBM binding z-score of 0.308.

In turn, CCTACTGGGCCAACGTCATTGATCAGTCAAAGCA displayed a PBM binding z-score of -0.476.

The sequence CTATCAAGGTGAACAAGGTCGTTGATTACTATTC yielded a PBM binding z-score of 6.12.

As for GCTAGCAGGCCATTTGGGTAACTCAATGACGGGC, the PBM binding z-score is -0.713.

For TCATATAGGTAAATGCTAGGTGAAAGCCCGATCT, the PBM binding z-score stood at 0.543.

For CCTTACGGATCACGAGGTTATAGCACGACGAGCG, the PBM binding z-score was found to be 1.05.

As for ATATGTAGGTTAAGGGTGATTCAGGTTGGTTCGC, the PBM binding z-score stood at 1.68.

As for TCGAGTAGGTTAGTAGGGGCATTCAGCCAACATA, the PBM binding z-score was 3.1.

CCTCGGAGGACAACAGGAGGTCCGAGCTGCCAGA displayed a PBM binding z-score of -0.665.

Turning to CATCCTAGGTCAGGGCCAGTATAGGAGGAACGTT, the PBM binding z-score is 0.731.

For CCGATTGGGGCATAAGGTTACCATAAGCCAGCCC, the PBM binding z-score was 0.31.

For CAAACTAGGTCAAGAGGTCACAGTCCGCTTCCCG, the PBM binding z-score is 5.92.

For the sequence GGAACGAGGGCGAGTTGATAGCAGAGTTTGATGG, the PBM binding z-score was -0.000397.

As to GATACAGGGTCAGCTAGAGGCCAGGGTATGGAAA, the PBM binding z-score amounted to 3.14.

Sequence TCTATTTGGTCACGGAGGTCACACACGACGGGTA returned a PBM binding z-score of 5.87.

For the sequence TAGCCTAGGTTAGATCGGGCCAGTATACGCTATA, the PBM binding z-score is -0.4.

For the sequence CCTCGGAGGACAGAAAGTCAGAGCTGTCCGCTTT, the PBM binding z-score was -0.616.

In turn, TCTAGTTGGTCACGGAGGTGACACACGACGGGTA had a PBM binding z-score of 1.59.

TCTGGTAGGTCAGTTGGTCAGCTAACGAGCTGCC displayed a PBM binding z-score of 0.483.

GATACAGGGTCAGCTAGAGGCCATAGTATGGAAA gave a PBM binding z-score of 4.05.

CGAGCTAGGTCATTGACAGGACAGTGAATAGTAA: the PBM binding z-score came out at 2.04.

Turning to CCTTACGGGTCAAGGTTCTAGCACGGGTGGTACG, the PBM binding z-score amounted to 3.1.

Sequence GGAACGAGGGCAAAGTTGATAGCCTCTGTCGACG showed a PBM binding z-score of 0.981.

On to CCTAGCAGGACAATCTGGGTCACTCAAGGCTTGA, for which the PBM binding z-score came to 0.704.

With TCATATAGGTAAATGCTAGATGAAAGTCCGATCT, the PBM binding z-score stood at 0.802.

The sequence CAAATTAGGTCACGAAAGGTCAAAGTCGAATGAC showed a PBM binding z-score of 7.06.

Sequence CAAACTAGGTCATCGGAAGGTCAAAGTCCGCATG returned a PBM binding z-score of 5.72.

The sequence CTCGAAAGGACGTGCTCAGGTGAGTATACCAAAC displayed a PBM binding z-score of -0.251.

Sequence CCTATTAGTTGACCATAAGGGCATCCGAAGCTCG displayed a PBM binding z-score of 0.862.

Regarding CGTTACGGGTCACGAGGTTATAGCACGACGAGCG, the PBM binding z-score worked out at 5.35.

On to TGTCAAAGTTCAAAGCTAACGTAAGTATCCACAC, for which the PBM binding z-score turned out to be 4.16.

Consider CAAACTAGGTCACGAAAGGTTAAAGTCGAATGAC, for which the PBM binding z-score came to 5.27.

The values are drawn from the supplement of paper PMC6555819.
